GPR151 ag – human GPR151 activation; Q8TDV0; PathHunter beta-arrestin GPR151 cells, luminescence; activation, % at 11.2 µM; 1% of 650,000 active; AID 1508602; in the data active = activation above about 4.9%
FBW7 act – human FBW7 E3 ligase activation, primary screen. normalized activity (activation), % at 26.1 µM. 0.13% of 650,000 active. Q969H0. AlphaScreen FBW7–phospho-cyclin E peptide binding, activator screen; in the data active = normalized activity above about 1.9%;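 also: purified mutant Fbw7 with reduced substrate affinity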
TEAD-YAP inh – TEAD-YAP interaction inhibition. HEK-TIYL cells, TEAD-Gal4/YAP UAS-luciferase luminescence. inhibition, % at 9.12 µM. 1.4% of 640,000 active; in the data active = inhibition above about 32%
MITF inh – blocks human microphthalmia-associated transcription factor | O75030 | AlphaScreen MITF homodimerization, bead proximity signal | inhibition, % at 2.6 µM | 0.91% of 650,000 active | AID 1259374; in the data active = inhibition above about 50%
Target sequence (O75030 whole entry, looked up): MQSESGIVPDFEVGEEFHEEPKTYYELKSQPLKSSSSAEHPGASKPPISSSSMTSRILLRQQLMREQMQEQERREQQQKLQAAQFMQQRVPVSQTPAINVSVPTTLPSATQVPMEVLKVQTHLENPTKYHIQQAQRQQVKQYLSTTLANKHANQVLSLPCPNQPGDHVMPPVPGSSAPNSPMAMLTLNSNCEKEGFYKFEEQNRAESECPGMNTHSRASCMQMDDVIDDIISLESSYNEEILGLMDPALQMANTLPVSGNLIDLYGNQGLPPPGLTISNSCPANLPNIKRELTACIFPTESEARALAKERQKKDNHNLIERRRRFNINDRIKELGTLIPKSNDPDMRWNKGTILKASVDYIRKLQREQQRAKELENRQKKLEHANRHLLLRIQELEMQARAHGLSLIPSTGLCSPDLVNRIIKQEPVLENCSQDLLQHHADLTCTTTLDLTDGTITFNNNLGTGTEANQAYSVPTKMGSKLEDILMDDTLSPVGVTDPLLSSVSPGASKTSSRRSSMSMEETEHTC
MITF inh conf – human MITF inhibition, confirmation; shares compounds with MITF inh; AlphaScreen MITF homodimerization, biotin/His-MITF beads; inhibition, % at 2.6 µM; 16% of 4,700 active; AID 1259372;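 active = inhibition above a cutoff derived from the DMSO control wells, cut at about 28% in these data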;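 also: inhibitors lower the bead chemiluminescence by keeping MITF from dimerizing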
AlphaScreen DR – optically interferes with AlphaScreen signal in dose response; shares compounds with MITF inh; AlphaScreen optical interference counterscreen, cell-free; IC50, µM; 6% of 480 active; call rule not given here
AS interf ctr – counter-screen: compounds optically interfering with AlphaScreen; shares compounds with MITF inh; LysRS AlphaScreen counterscreen, signal interference, triplicate; inhibition, % at 2.6 µM; 7.6% of 4,700 active; AID 1259376;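 active = inhibition above a cutoff derived from the DMSO control wells, cut at about 30% in these data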
A number is an active result; 0 = inactive; - = not tested or not shown. Sampled rows, rich in hits. Any-hit rate of the full collection: about 3.5%.

SMILES	GPR151 ag	FBW7 act	TEAD-YAP inh	MITF inh	MITF inh conf	AS interf ctr	others
COc1ccc(N=Cc2ccc3c(c2)OCCO3)cc1	0	0	0	0	-	-
O=C(NCc1ccccc1)N1CCN2C(=O)[C@@H]3CSCN3C(=O)[C@H]2C1	0	0	0	75	75	0	AlphaScreen DR=0
CC1CC(C)CN(c2ncnc3c2cnn3-c2ccccc2)C1 (stereo unspecified)	0	0	0	0	-	-
O=C(CN1c2cccc3cccc(c23)S1(=O)=O)Nc1ccc(F)c(F)c1	0	0	0	0	-	-
CCOC(=O)c1cnc2c(OC)cccc2c1NCCc1ccccc1	0	0	0	0	-	-
C=CCc1cc(C)ccc1OCCCN1CC(C)OC(C)C1 (stereo unspecified)	0	0	0	53	0	0
O=C(Cc1ccc([N+](=O)[O-])cc1)Nc1ccc2c(c1)oc1ccccc12	0	0	0	0	-	-
CC(C)(C)NC(=O)C(=O)NNC(=O)c1ccc([N+](=O)[O-])cc1[N+](=O)[O-]	0	0	0	66	0	0
COc1ccc(NC(=O)CCNS(=O)(=O)c2cccc3nonc23)cc1Cl	0	0	0	55	0	0
Cc1ccccc1-c1nc(CSCC(=O)N2CCOCC2)c(C)o1	0	0	0	0	-	-
CCOCC(=O)Nc1cc([N+](=O)[O-])ccc1OC	0	0	0	0	-	-
CCOC(=O)C(C(C)C)N(Cc1cccc(C)c1)S(=O)(=O)c1ccc([N+](=O)[O-])cc1 (stereo unspecified)	0	0	0	0	-	-
O=C(CNCCCN1CCOCC1)Nc1ccc2c(c1)OCO2	0	0	0	70.8	0	0
Cc1ccc2nc(NS(=O)(=O)c3ccc(O)c(C(=O)O)c3)sc2c1	0	0	0	65	0	0
COc1cccc(/C=N/NC(=O)c2cccc(Cn3cccn3)c2)c1O	0	0	0	0	-	-
O=[N+]([O-])c1cc(CN2CCCCC2)c2cccnc2c1O	0	0	0	112	106	100
Clc1ccc(-c2csc3ncnc(NCCCN4CCOCC4)c23)cc1	0	0	0	96	0	0
COc1ccc([N+](=O)[O-])cc1/C=N/N(CCO)C1=NS(=O)(=O)c2ccccc21	0	0	0	0	-	-
COc1ccc(C2Nc3ccccc3NC3=C2C(=O)CC(c2ccccc2)C3)cc1OC (stereo unspecified)	0	0	0	57	0	0
COc1cc(CN2CCN(Cc3cc(OC)c(OC)c(OC)c3)CC2)c([N+](=O)[O-])cc1OC	0	0	0	58	0	0
COc1cc(OC)cc(C(=O)N2CCN(Cc3ccccc3Cl)CC2)c1	0	0	0	60	0	0
Cc1ccc(NC(=O)CN(Cc2ccccc2)S(=O)(=O)c2ccc(Br)cc2)cc1C	0	0	0	58.8	0	0
COc1cc(OC)cc(C(=O)N(C)CCc2ccccn2)c1	0	0	0	71	0	0
COc1ccc(CN2CCC(C(=O)NC(C)C)CC2)c(OC)c1OC	0	0	0	71	0	0
CCN(Cc1ccccc1)C(=O)CC1(c2ccccc2F)CC(=O)N(CCOC)C1=O (stereo unspecified)	0	0	0	0	-	-
SMILES	GPR151 ag	FBW7 act	TEAD-YAP inh	MITF inh	MITF inh conf	AS interf ctr	others
Nc1c(C(=O)c2ccccc2)sc2nc3c(c(-c4cccs4)c12)CCCC3	0	0	0	0	-	-
CC1=C(NCCc2ccccc2)CCC1=O	0	0	0	61	0	0
O=C(CNCc1ccc2c(c1)OCO2)Nc1ccccc1F	0	0	0	64	0	0
Cc1cccc(C(=O)Nc2ccc(C)cc2[N+](=O)[O-])c1	0	0	0	0	-	-
COCCNC(=O)/C(C#N)=C/C1=C(N2CCOCC2)C(=C\c2ccccc2)/CC1	0	0	0	0	-	-
COc1ccc(N(C(=O)Nc2cccc(Cl)c2)C2=NCCC2)cc1	0	0	0	0	-	-
CC1CCCN(S(=O)(=O)c2ccc3[nH]c(=O)cc(C(=O)NCc4cccnc4)c3c2)C1 (stereo unspecified)	0	0	0	0	-	-
O=C(O)c1ccc(-n2cccc2)cc1Cl	0	0	0	79	75	0	AlphaScreen DR=0
CC(C)CCNCC(=O)Nc1ccccc1N1CCCCC1	0	0	0	58	0	0
COCCCNCCCOc1ccc(Cl)cc1C(C)(C)C	0	0	0	0	-	-
Fc1ccc(-c2cc(NCCCn3ccnc3)nc(-c3ccccn3)n2)cc1	0	0	0	55.8	0	61.9
COc1cccc(CN2CCC(=O)N(Cc3ccccn3)CC2)c1	0	0	0	0	-	-
CC(=O)Nc1cccc(-c2cnc(NCc3ccc(Cl)c(Cl)c3)c3nccn23)c1	0	0	0	0	-	-
Cc1cccc(N2C(=O)C3C4C=CC(O4)C3C2=O)c1C (stereo unspecified)	0	0	0	51	0	0
O=C(NCc1cccnc1)c1nn2c(C(F)(F)F)cc(-c3ccccc3)nc2c1Br	0	0	0	0	-	-
CCOC(=O)c1cnn(-c2ccccc2Cl)c1CNCc1csc(C)n1	0	0	0	0	-	-
CCCNC(=O)c1cccc(-c2ccc(N3CCN(C)CC3)cc2)n1	0	0	0	0	-	-
COc1ccc2ccccc2c1CN1CCSCC1	0	0	0	54	0	0
COc1cc(-c2nc3cnccn3c2N)ccc1O	0	0	0	0	-	-
CCOc1cc(CN2CCN(Cc3cc(OC)ccc3OC)CC2)ccc1OC	0	0	0	58	0	0
CN(C)CCCOc1ccccc1-c1ccccc1	0	0	0	53	0	0
Cc1ccc([N+](=O)[O-])cc1-n1c(C)c(CC(=O)O)c2c1CC(C)(C)CC2=O	0	0	0	0	-	-
CC(=O)c1ccc(N2CCN(C(=O)Nc3ccc(C)cc3)CC2)cc1	0	0	0	0	-	-
CCOC(=O)c1c(NC(=O)c2nn(C)cc2Cl)sc2c1CCCC2	0	0	0	93	0	0
C/C=C/c1ccc(OCCCNC(C)CC)c(OC)c1 (stereo unspecified)	0	0	0	82.8	0	0
SMILES	GPR151 ag	FBW7 act	TEAD-YAP inh	MITF inh	MITF inh conf	AS interf ctr	others
CCCCNC(=O)c1ccc(CN(c2ccccc2)S(C)(=O)=O)cc1	0	0	0	91.6	0	0
COc1ccccc1CNC(=O)C1CCC(Cn2c(=S)[nH]c3ccccc3c2=O)CC1 (stereo unspecified)	0	0	0	53	0	0
CCOc1cc(/C=C2\N=C(c3cccc(F)c3)OC2=O)ccc1OC(C)=O	0	0	0	0	-	-
CC(C)CNC(=O)c1cn(C2CCCCC2)cc(C(=O)NCCc2cccnc2)c1=O	0	0	0	51	0	0
Cc1nc(Oc2ccccc2)cc(N2CCN(C(=O)C(C)C)CC2)n1	0	0	0	0	-	-
CC1=NN(c2cccc(C(=O)O)c2)C(=O)/C1=C/c1ccc(C)o1	0	0	0	0	-	-
COc1cccc(C2CC(c3ccc(C)cc3)=NN2S(=O)(=O)c2ccc(C)cc2)c1OC (stereo unspecified)	0	0	0	0	-	-

Compound activity from PubChem BioAssay.
